Laboratory results reported in PubChem BioAssay AID1851 (National Center for Advancing Translational Sciences (NCATS), 2009).
Where “and” joins values, the source holds several entries; their conditions need not be identical. Identical values can stand only once. Out of some 16,000 compounds screened, about 5,800 (36%) were called active. Not shown: some 23% with an inconclusive outcome. The call rests on the fitted dose curve; in most records, active means well fitted curve in the direction sought with a large enough effect; inconclusive means small, poorly fitted or top-dose-only effect, or effect the other way; inactive means no such curve, though single readings can be large or run the other way. Some of the results follow. Some compounds were tested as several samples or in several runs, with calls that do not always agree.

molecular target: Cytochrome P450 2C19 (Homo sapiens) (UniProt P33261); assay: Cytochrome panel assay with activity outcomes; settings: recombinant CYP, pro-luciferin dealkylation, luminescence, p450-cyp2c19; series mostly up to 57.1 µM
Sequence (P33261 whole entry, looked up): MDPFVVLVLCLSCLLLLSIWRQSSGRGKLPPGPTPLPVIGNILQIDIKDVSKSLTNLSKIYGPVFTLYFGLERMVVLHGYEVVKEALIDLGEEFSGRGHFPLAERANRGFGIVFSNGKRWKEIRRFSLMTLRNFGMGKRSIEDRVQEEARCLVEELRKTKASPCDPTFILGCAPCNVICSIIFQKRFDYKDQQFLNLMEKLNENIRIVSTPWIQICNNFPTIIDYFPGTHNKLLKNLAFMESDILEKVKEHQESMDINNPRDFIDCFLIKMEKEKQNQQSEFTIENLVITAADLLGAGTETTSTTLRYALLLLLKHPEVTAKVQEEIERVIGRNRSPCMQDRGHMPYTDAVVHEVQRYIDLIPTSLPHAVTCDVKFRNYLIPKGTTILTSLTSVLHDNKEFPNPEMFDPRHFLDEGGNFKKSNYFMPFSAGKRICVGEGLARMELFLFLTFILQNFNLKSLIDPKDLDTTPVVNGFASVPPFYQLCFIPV
On the % scale 0 is the no-effect control and ±100 the full control effect.

| Structure (SMILES) | AC50 | activity, negative = inhibition |
| --- | --- | --- |
| CCN1C[C@@]2(COC)CC[C@H](OC)[C@]34[C@@H]1[C@]1(OCO[C@@]15C[C@@H](OC)C1C[C@H]3[C@H]5[C@@H]1OC)[C@H](O)[C@@H]24 | inactive | – |
| COc1ccc2[nH]c3c(c2c1)CCN=C3C | inactive | – |
| CN(C)CCC=C1c2ccccc2CCc2ccccc21 | inactive | – |
| C[C@]1(O)CC[C@H]2[C@@H]3[C@@H](O)CC4=CC(=O)CC[C@@]4(C)[C@H]3CC[C@]21C | – | 12.3% [at 11.4 µM] (inactive) |
| N[C@H](Cc1ccc(N(CCCl)CCCl)cc1)C(=O)O | inactive | – |
| CCCN(CCC)[C@@H]1CCc2c(OC)cccc2[C@@H]1C | inactive | – |
| CCS(=O)(=O)Nc1cccc(C(=C2CCCCC2)c2cnc[nH]2)c1 | 0.00794 µM (active) | – |
| NCCCNCCSP(=O)(O)O | inactive | – |
| CCCCC/C=C\C/C=C\C/C=C\C/C=C\CCCC(=O)NCC(=O)O | inactive | – |
| CC[C@@H]1[C@@H]2C[C@H]3[C@H]4N(C)c5ccccc5[C@@]45C[C@@H]([C@@H]2[C@@H]5O)N3[C@H]1O | inactive | – |
| Cc1ccc(N2C(=O)/C(=C/c3ccc(CN(CCC#N)S(C)(=O)=O)o3)C(=O)NC2=S)cc1C | 10 µM (active) | – |
| COc1cc2c(cc1O)C[C@H]1c3c(cc(O)c(OC)c3-2)CCN1C | – | -10.6% [at 25.6 µM] (inactive) |
| COC(=O)C1=CCCN(C)C1 | inactive | – |
| O=C(O)CCCc1ccc(N(CCCl)CCCl)cc1 | – | -15% [at 25.6 µM] (inactive) |
| c1ccc(N2CC3(CCNCC3)C2)cc1 | inactive | – |
| NC(=O)c1ccc(C(=O)Nc2ccc([As](=O)(O)O)cc2)cc1 | – | 10.2% [at 11.4 µM] (inactive) |
| CCC(COC(=O)NC)NC(=O)Oc1ccccc1 (centres undefined) | inactive | – |
| C[N+](C)(C)CC#CCN1CCCC1=O | inactive | – |
| CCN1C[C@@]2(COC)[C@H]3[C@@H](OC)[C@H]4C1[C@@]3([C@H](OC)C[C@@H]2O)[C@H]1C[C@@]2(O)[C@@H](OC(=O)c3ccccc3)[C@@H]1[C@@]4(OC(C)=O)[C@H](O)[C@@H]2OC | inactive | – |
| Cc1nc2sccc2c(=O)n1-c1ccccc1Cl | 2.82 µM (active) | – |
| Fc1ccc(C(OCCN2CCN(C/C=C\c3ccccc3)CC2)c2ccc(F)cc2)cc1 | 7.94 µM (active) | – |
| COC(=O)C[C@](O)(CCCC(C)(C)O)C(=O)O[C@@H]1C(OC)=C[C@]23CCCN2CCc2cc4c(cc2[C@H]13)OCO4 | inactive | – |
| CCCCCC[C@H]1C(=O)O[C@H](C)[C@H](NC(=O)c2cccc(NC=O)c2O)C(=O)O[C@@H](C)[C@H]1OC(=O)CC(C)C | inactive | – |

| Structure (SMILES) | AC50 | activity, negative = inhibition |
| --- | --- | --- |
| Cc1c(C(=O)c2ccc3ccccc3c2)c2cccc3c2n1[C@H](CN1CCOCC1)CO3 | inactive | – |
| Clc1ccc(C2=CCC[C@H]3CC[C@@H]2N3)cn1 | inactive | – |
| Cc1ccc(CCN2CC(C(=O)N3CCC4(CC3)OCCO4)CC2=O)cc1 (centres undefined) | inactive | – |
| CCN(CC)C1=NC(=[N+](CC)CC)c2ccccc21 | inactive | – |
| O=C(Nc1ccc(Cl)cc1C(=O)c1ccccc1Cl)c1ccco1 | 2.82 µM (active) | – |
| COC1(CS(=O)c2ccccc2)CCN(CCc2c[nH]c3ccc(F)cc23)CC1 (centres undefined) | inactive | – |
| C=C(C)[C@H]1CC[C@]2(CO)CC[C@]3(C)[C@@H](CC[C@H]4[C@@]5(C)CC[C@@H](O)C(C)(C)[C@@H]5CC[C@@]43C)[C@H]12 | – | 33.7% [at 25.6 µM] (inactive) |
| O=c1cc(-c2ccc(O)cc2)oc2cc(O)cc(O)c12 | inactive | – |
| CC[C@H](C)C(=O)O[C@@H]1[C@H](O)[C@@H]2[C@H](CN3C[C@@H](C)CC[C@@H]3[C@@]2(C)O)[C@@H]2C[C@@]34O[C@@]5(O)[C@@H](OC(=O)[C@](C)(O)CC)CC[C@@]3(C)[C@H]5[C@H](OC(C)=O)[C@@H](OC(C)=O)[C@H]4[C@]12O | inactive | – |
| Cc1o[nH]c(=O)c1C[C@H](N)C(=O)O | inactive and 2.51 µM (active) | – |
| C[N+]1(C)CCO[C@@](O)(c2ccc(-c3ccc([C@]4(O)C[N+](C)(C)CCO4)cc3)cc2)C1 | inactive | – |
| c1ccc2c(c1)[I+]c1ccccc1-2 | 501 nM (active) and 63.1 nM (active) | – |
| C[N+]1([O-])[C@@H]2CC[C@H]1CC(OC(=O)[C@@H](CO)c1ccccc1)C2 (some centres undefined) | – | 10% [at 25.6 µM] (inactive) |
| Nc1nc2ccc(Cl)cc2c2nc(-c3ccco3)nn12 | inactive | – |
| S=C=Nc1cccc(C2(N3CCCCC3)CCCCC2)c1 | inactive | – |
| CN1[C@@H]2CC[C@H]1CC(NC(=O)c1nn(C)c3ccccc13)C2 (some centres undefined) | inactive | – |
| CCCN(CCC)CCc1c[nH]c2ccc(C(N)=O)cc12 | inactive | – |
| CN1[C@@H](C[C@@H](O)c2ccccc2)CCC[C@@H]1C[C@H](O)c1ccccc1 | – | 35.4% [at 25.6 µM] (inactive) |
| O=C(Nc1ccc(Cl)cc1C(=O)c1ccccc1)c1ccco1 | 4.47 µM (active) | – |
| C[C@]12CC[C@H](O)CC1=CC[C@@H]1[C@H]2CC[C@]2(C)C(=O)CC[C@H]12 | inactive | – |
| CC(Oc1ccc(-c2ccccc2)cc1)C(=O)O (centres undefined) | 28.2 µM (active) | – |
| c1ccc(CN2CCC3(CCc4ccccc43)CC2)cc1 | 2.51 µM (active) | – |
| C=C(CC1(C(C)NP(=O)(c2ccccc2)c2ccccc2)CC1)c1ccccc1 (centres undefined) | 10 µM (active) | – |

| Structure (SMILES) | AC50 | activity, negative = inhibition |
| --- | --- | --- |
| c1ccc2c(c1)-c1ccccc1C2N1CC2CCC(CC2)C1 | – | -44.5% [at 11.4 µM] (inactive) |
| NS(=O)(=O)C[C-]1C=C[CH]([Sb-]([Cl])([Cl])([Cl])([Cl])[Cl])C=C1.c1ccncc1 (centres undefined) | – | 12.8% [at 11.4 µM] (inactive) |
| CCC1(CCSC(=N)N)C(=O)NC(=O)NC1=O | – | 20.6% [at 11.4 µM] (inactive) |
| CCN1C[C@@]2(COC)CC[C@H](O)[C@@]34[C@@H]2C[C@@H]([C@@H]13)[C@]1(O)C[C@@H](OC)C2C[C@H]4[C@H]1[C@H]2OC(C)=O | inactive | – |
| Cc1cc(OCc2ccc([N+](=O)[O-])cc2)c2c3c(c(=O)oc2c1)CCCC3 | 0.708 µM (active) | – |
| Clc1ccccc1-c1cncnc1NCCc1cnc[nH]1 | 0.0126 µM (active) | – |
| CNCCCc1ccccc1 | inactive | – |
| CN1CCC(c2c[nH]c3ccc(O)cc23)CC1 | inactive | – |
| CCCCn1c(O)c(C(CC)=Nc2ccc(OC)cc2OC)c(=O)[nH]c1=O | 15.8 µM (active) | – |
| C[C@]12N[C@@H](Cc3ccccc31)c1ccccc12 | inactive | – |
| CCCCCCCCCCCCCC(=O)O[C@H]1[C@@H](C)[C@@]2(O)[C@@H](C=C(CO)C[C@]3(O)C(=O)C(C)=C[C@@H]23)C2C(C)(C)[C@]21OC(C)=O (some centres undefined) | inactive | – |
| CS(=N)(=O)CC[C@@H](N)C(=O)O (some centres undefined) | inactive | – |
| Fc1ccccc1CCNCc1cccc(Cl)c1Cl | 0.631 µM (active) | – |
| COc1ccc(OC)c([C@H](O)[C@H](C)N)c1 | inactive | – |
| Clc1cnc(Oc2ccc(Oc3ncc(Cl)cc3Cl)cc2)c(Cl)c1 | inactive | – |
| COc1ccc2[nH]c3c(c2c1)CCNC3 | inactive | – |
| CCOc1ccc(C2C(C#N)=C(N)Oc3c2c(=O)oc2ccccc32)cc1 (centres undefined) | 5.62 µM (active) | – |
| CC(=NCCN1CCOCC1)c1c(O)n(Cc2ccccc2)c(=O)[nH]c1=O | inactive | – |
| Nc1nc(OCc2ccccc2)c2[nH]cnc2n1 | 6.31 µM (active) | – |
| O=C(CCCN1CCC(n2c(=O)[nH]c3ccccc32)CC1)c1ccc(F)cc1 | inactive | – |
| COc1cc(C[C@H](C)N)c(OC)cc1I | inactive | – |
| C[C@H](N)[C@H](O)c1ccc(O)c(O)c1 | inactive | – |
| c1cc(CCN2CCCCC2)ccn1 | – | 9.84% [at 11.4 µM] (inactive) |

| Structure (SMILES) | AC50 | activity, negative = inhibition |
| --- | --- | --- |
| Oc1ccc2c3c1O[C@H]1c4[nH]c5ccccc5c4C[C@]4(O)[C@H](C2)N(CC2CC2)CC[C@@]314 | 10 µM (active) | – |
| CC[C@@]1(c2ccc(N)cc2)CCC(=O)NC1=O | inactive | – |
| COc1ccc2[nH]cc(CCN(C)C)c2c1 | inactive | – |
| CCCN(CCC)[C@H]1CCc2c(F)ccc(O)c2C1 | inactive | – |
| COc1cc2c(cc1OC)[C@@]13CCN4C=C5CCO[C@H]6CC(=O)N2[C@@H]1[C@@H]6[C@H]5C[C@H]43 | – | 32% [at 11.4 µM] (inactive) |
| O=[As](O)(O)c1ccc(N=Nc2ccc(O)cc2)cc1 | – | -12.7% [at 11.4 µM] (inactive) |
| Cc1ccc(S(=O)(=O)O[C@H]2CN3CCC2CC3)cc1 | – | 21.1% [at 11.4 µM] (inactive) |
| CCOC(=O)[C@@H]1[C@@H]2c3ccccc3-c3ccccc3[C@H]2C[C@H]1O | 2 µM (active) | – |
| CN(C)[C@@H]1C(=O)C(C(N)=O)=C(O)[C@]2(O)C(=O)C3=C(O)c4c(O)cccc4[C@](C)(O)[C@H]3C[C@@H]12 | – | -41.8% [at 11.4 µM] (inactive) |
| CCCN1CCC[C@@H]2Cc3nc(N)ncc3C[C@H]21 | inactive | – |
| CC(C)CN1CCC2(CC1)CCN(S(C)(=O)=O)CC2 | inactive | – |
| O=[As](O)(O)c1ccc(NCc2ccccc2)cc1 | – | 1.27% [at 11.4 µM] (inactive) |
| CN1CCC2(CC1)CCN(C(=O)Oc1ccccc1)CC2 | inactive | – |
| COc1ccc(C(=O)OC2C[C@H]3CC[C@@H](C2)N3C)cc1OC (some centres undefined) | inactive | – |
| NC(=O)COc1c(F)cc(SCCNS(=O)(=O)c2ccccc2)cc1F | inactive | – |
| CN(C)C=C1C(=O)N(C2CCCCC2)C(=O)N(C2CCCCC2)C1=O | 20 µM (active) | – |
| C=C1[C@@H]2CC[C@H]3[C@@]4(C)C[C@@H](O[C@@H]5O[C@H](CO)[C@H](OS(=O)(=O)O)[C@@H](OS(=O)(=O)O)[C@@H]5OC(=O)CC(C)C)C[C@@H](C(=O)O)[C@H]4CC[C@@]3(C2)[C@H]1O | inactive | – |
| CCC[C@@](C)(COC(N)=O)COC(=O)NC(C)C | inactive | – |
| O=C(O)CN1CCN(CC(=O)O)CC(=O)[O][Hg][O]C(=O)C1 | 0.794 µM (active) | – |
| CN(C)CCOC(=O)COc1ccc(Cl)cc1 | inactive | – |
